# From the supplement of paper PMC6555819
# Experiments:
# Assay in all cases: PBM binding z-score (relative to random genomic background probes); higher = stronger binding; sequences stand for … in GC…GCGATTGACAGCGTAGAATGAAGG
# [1] = system: RARb homodimer (NR concentration 270 nM)
# Method in brief: (§1)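 Binding buffer was PBS pH 7.4 with 2% milk, 0.02% Triton X-100, 1 mM DTT, 0.2 mg/mL BSA and 0.4 mg/ml salmon testes DNA. In it, ligand-free nuclear receptor dimers were incubated 1 h on custom Agilent 4×180K protein-binding microarrays carrying double-stranded probes. Antibodies against each partner (one per run) detected binding, and z-scores were calculated against random background probes after regression normalization of scanned fluorescence.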
# [2] = system: RARg:RXRa (NR concentration 270 nM, RXRa partner concentration 90 nM)
# Method in brief: as §1
# [3] = system: RARg homodimer (NR concentration 270 nM)
# Method in brief: as §1
# [4] = system: RXRa DBDmut IVT, anti-RXR (DBD mutation: RXRa K156A/R161A, NR concentration 90 nM)
# Method in brief: as §1
# [5] = system: RXRa homodimer (NR concentration 180 nM)
# Method in brief: as §1
# [6] = system: THRa:RXRa (NR concentration 90 nM, RXRa partner concentration 90 nM)
# Method in brief: as §1
# [7] = system: THRa homodimer (NR concentration 90 nM)
# Method in brief: as §1
# [8] = system: VDR homodimer (NR concentration 270 nM)
# Method in brief: as §1
Sequence,PBM binding z-score [1],PBM binding z-score [2],PBM binding z-score [3],PBM binding z-score [4],PBM binding z-score [5],PBM binding z-score [6],PBM binding z-score [7],PBM binding z-score [8]
TCTTGTAGATCAACAGGAGGGTAAGAAAGATCGA,-0.229,0.172,0.108,0.172,0.0944,-0.144,-1.1,-0.319
TTACCAAGGTGAGCTGAGGTAGTTGATCCAACTC,0.264,-0.0541,0.00581,-0.913,-0.0499,3.02,0.0435,-0.88
CCTTACGGGTCAAGGTTATGGCACGGGTGGTACG,3.66,5.06,4.67,1.1,5.31,3,0.804,1.45
ATCTCCAGGTAAAGATAGTTCAGTGAATGCAAAT,1.03,0.342,0.839,0.0268,-0.000636,1.06,0.451,0.711
CTCGAAAGGTCGGTTGAGCTGAGTATACGGATAA,1.27,2.09,2.29,0.709,1.74,0.825,-0.574,-0.476
GCTCGGAGGACAGGGTCAGAGCTTTGTCCGTAGA,2.28,2.42,2.37,0.265,2.69,2.4,0.321,0.212
TTACCAAGGTGAGCTGAGGTCTTTGATCCAACTC,0.568,0.335,0.384,-0.584,0.322,4.17,0.8,-0.646
CCTAGCAGGCCAATCTGGGTCACGCAAGGCTTGA,2.43,1.86,1.9,-0.504,1.69,3.99,0.767,-0.0889
TCTCGGAGGACACGAAAGCTCAGAGCTCGACATC,0.352,0.462,1.19,0.558,-0.227,1.23,0.151,-0.801
CCGACTGGGGAATAAGGTTACCATAAGCCAGCCC,1.02,0.435,0.223,-0.297,0.812,2.03,1.18,-0.0686
ATTTGTAGGTTAAGGGTCATTCAGGTTGGTTCGC,3.97,5.34,4.15,2.49,6.91,3.76,2.55,5.33
GCTATTAGTTGAAAGGGCAACAGAATGATTCTCG,1.87,1.36,1.47,0.874,1.24,0.672,-0.526,0.397
ATACCAAGGTGATCGTGAGGTTGTTGATACTAAC,0.567,0.576,0.356,0.169,0.593,1.89,0.949,0.36
ATACGTAGGTTAAGGGTCATTCAGGTTGGTTCGC,4.06,5.01,3.58,2.11,6.29,3.72,1.6,4.36
CTCGAAAGGTCGGTTGAGGTGAATATACGGATAA,2.32,2.98,2.77,0.545,2.5,5.06,1.58,0.52
ATCTCTAGGTAAGACTCAGTTAAGTGAAGAACGC,0.172,0.0663,0.313,0.443,0.197,0.607,0.783,0.377
ATATGTAGGTTACATTCGGGTCATTCAGGCTATG,2.86,3.72,2.05,1.74,3.03,3.99,3.23,3.31
TTAGACAGGTGAAGGTAACTCAGGTACGCAGTCG,0.861,0.559,0.81,-0.329,0.753,1.48,0.377,0.53
TGAATGAGGTTAGAAGATCAGGGAACGTTGCAAA,0.0495,0.98,0.936,-0.437,1.17,1.13,-0.107,-0.169
CAGCCTAGGTCAGGGCAAGTATAGGAGGAACGTT,2.89,3.37,4.42,0.0937,2.07,2.2,0.481,-0.0774
TAGTCTAGGTCATTGGGCCAGTATAGTACGCATC,3.08,3.92,4.79,1.95,3.26,3.32,1.55,1.87
ATCTCTAGGTAACACTCAGTTCAGTGAAGAACGC,1.27,0.926,0.875,1.05,0.63,1.64,1.38,2.25
CGTAGCAGGCCAGGGTCACTCAAGCATTTCGCTT,2.51,3.02,2.53,0.749,3.36,2.84,1.33,1.18
TCTTGTAGATCAATTGAGGTTAAGAAAGTGCGCT,0.953,0.568,0.0458,1.05,0.886,3.84,0.878,0.579
CTCGAAAGGTCGTGCTCAGGTGAATATACCAAAC,3.06,5.46,4.17,2.45,5.01,4.38,1.6,1.27
GATACAGGGTCAGCTAGAGGCCAGAGGATGGAAA,3.55,6.91,4.81,1.22,4.69,2.93,0.198,0.847
GCTTGGAGGACAAGGTCAGAGCTTTGTCCGTAGA,3.25,3.03,3.61,0.782,2.37,3.02,1.46,0.256
ATATGTAGGTTAAGGGTCCTTCAGGTTGGTTCGC,1.37,1.03,1.09,0.575,1.59,1.15,0.749,1.01
